Only some compounds are listed: those with a hit (about 2.4% of all), similar ones and a draw of the others.
Tb PGK inh: qHTS Assay to Find Inhibitors of Phosphoglycerate Kinase | PGK/GAPDH coupled, Kinase-Glo luminescence, 60 min | Potency, µM (top dose mostly 57.5 µM), most hits filed as inhibitors | actives 0.043% (n = 380,000); also: nearly all actives have a fitted effect of over 60% in size
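Recombinant glycosomal PGK reaction used 1,3-bisphosphoglycerate generated in-well by GAPDH (100nM final) in 100mM TEA pH 7.6, 5mM MgCl2, 0.01% Tween-20. After 60 minutes at room temperature, ATP was read by Kinase-Glo Plus luminescence end-point.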
Pol kappa inh: qHTS for Inhibitors of Polymerase Kappa. DNA polymerase kappa (Homo sapiens), Q9UBT6. Potency, µM (top dose mostly 107 µM), actives largely listed as inhibitors. actives 0.53% (n = 400,000). purified Pol kappa, fluorescent DNA synthesis assay, 10 min
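10 nM Pol kappa was preincubated with compounds for 15 min at room temperature. Reaction started with 50 nM (final) substrate. Fluorescence read kinetically at 0 and 10 min.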
Pol eta inh: qHTS for Inhibitors of Polymerase Eta; recombinant Pol eta, fluorescent DNA replication assay; actives 1.2% (n = 390,000); Potency, µM (doses to about 114 µM), most hits filed as inhibitors; DNA polymerase eta (Homo sapiens), Q9Y253
Target sequence (Q9Y253 whole entry, looked up): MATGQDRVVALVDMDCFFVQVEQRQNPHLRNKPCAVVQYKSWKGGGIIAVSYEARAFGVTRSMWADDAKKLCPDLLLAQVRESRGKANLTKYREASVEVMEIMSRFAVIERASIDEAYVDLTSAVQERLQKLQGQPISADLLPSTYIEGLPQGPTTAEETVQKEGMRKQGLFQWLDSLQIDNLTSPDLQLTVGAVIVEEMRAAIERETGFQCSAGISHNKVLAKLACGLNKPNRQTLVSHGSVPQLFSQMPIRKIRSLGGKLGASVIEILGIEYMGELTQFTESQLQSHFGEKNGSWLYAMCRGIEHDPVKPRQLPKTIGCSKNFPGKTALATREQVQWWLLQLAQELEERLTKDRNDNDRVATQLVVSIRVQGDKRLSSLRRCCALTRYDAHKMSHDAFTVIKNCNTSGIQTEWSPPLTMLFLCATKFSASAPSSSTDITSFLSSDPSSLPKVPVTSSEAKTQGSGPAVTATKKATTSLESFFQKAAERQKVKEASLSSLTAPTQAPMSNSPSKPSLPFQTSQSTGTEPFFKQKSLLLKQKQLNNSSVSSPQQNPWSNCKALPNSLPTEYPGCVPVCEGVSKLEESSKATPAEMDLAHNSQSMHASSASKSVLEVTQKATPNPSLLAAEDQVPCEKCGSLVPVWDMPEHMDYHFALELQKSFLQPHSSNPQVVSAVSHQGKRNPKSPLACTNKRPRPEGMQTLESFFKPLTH
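Fluorescent replication assay: 50 nM final substrate added after a 15 min room-temperature compound preincubation with 10 nM enzyme. Signal taken at 0 min and again at 10 min.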
POLB inh: qHTS Assay for Inhibitors of DNA Polymerase Beta. Potency, µM (highest dose often 114 µM), most hits filed as inhibitors. Pol beta primer extension/strand displacement, fluorescence kinetic. P06746. actives 1.3% (n = 340,000)
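Enzyme-only controls used 10 nM Pol beta; buffer lacking enzyme served as negative control. Compound preincubated 15 min, then 50 nM substrate added; 0 and 10 min reads at room temperature.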
POLI inh: qHTS for Inhibitors of Polymerase Iota; DNA polymerase iota (Homo sapiens), Q9UNA4; Pol iota fluorescent replication assay, 10 min; Potency, µM (series often up to 115 µM), usual class: inhibitors; actives 1% (n = 390,000); AID 588590, 2011
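Fluorescent replication assay read twice, at 0 min and 10 min after adding 50 nM (final) substrate. Enzyme (10 nM) and compounds were first incubated 15 min at room temperature; enzyme-free buffer wells were negative controls.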
FEN1 inhibitor: qHTS Assay for the Inhibitors of Human Flap endonuclease 1 (FEN1); P39748; Recombinant FEN1 flap cleavage, fluorescence, 15 min; Potency, µM (doses to about 114 µM), hits mostly inhibitors; actives 0.35% (n = 390,000); also: nearly all actives have a fitted effect of over 65% in size
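With each library titrated from low to high concentration, compounds met 10 nM FEN1 for 15 min at room temperature before 50 nM substrate was added; readings at 0 and 15 min fed four-parameter Hill curve fits.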
Of the large screens only hits and unclear results are named; the others gave an inactive call. Calls follow the shape of the dose curve; as a rule, active = well fitted curve in the direction sought with a large enough effect; inconclusive = small, poorly fitted or top-dose-only effect, or another doubt; inactive = no such curve, though single readings can be large; an effect the other way counts as inactive or inconclusive.

COc1ccccc1CNC(=O)C1CCN(C2=NS(=O)(=O)C(c3ccc(C)c(C)c3)=C2C)CC1	POLB inh inconclusive, POLI inh 89.1µM
COc1ccc(NC(=O)C2Cc3ccccc3CN2C(=O)c2ccco2)cc1 (configuration not stated)	none
O=C(CSc1nnc(NC(=O)c2ccccc2Cl)s1)Nc1ccc2c(c1)oc1ccccc12	POLB inh 32µM (no result: Tb PGK inh, Pol kappa inh, Pol eta inh, POLI inh, FEN1 inhibitor)
O=Cc1ccc(-c2cccs2)s1	none (no result: POLB inh)
CC(=O)Nc1cccc(-c2cc(C)c3cc4c(cc3n2)OCO4)c1	POLB inh 40µM, POLI inh inconclusive, FEN1 inhibitor inconclusive
CCCC[C@@H]1C[C@H]1[C@@H](NC(=O)c1ccco1)c1ccc(C(=O)OC)cc1	Pol eta inh 32µM (no result: POLB inh)
Cc1nc(N=Nc2cc([N+](=O)[O-])ccc2Cl)c(COP(=O)(O)O)c(C=O)c1O	Pol kappa inh 27µM (no result: Tb PGK inh, Pol eta inh, POLB inh, POLI inh, FEN1 inhibitor)
O=C(O)CC1(c2ccccc2)C(=O)c2ccccc2C1=O	none
N#CC1=C2SCN(Cc3ccccc3)CN2C(=O)CC1c1cccs1 (configuration not stated)	POLB inh inconclusive, POLI inh inconclusive, FEN1 inhibitor inconclusive
COC(=O)c1sc(N)c(C(=O)OC)c1COC(=O)C1CC(=O)N(Cc2ccco2)C1 (configuration not stated)	Pol eta inh 79µM, POLB inh 11µM, POLI inh inconclusive
CCOC(=O)COc1nc(-c2ccco2)cc(-c2ccco2)c1C#N	Pol kappa inh inconclusive, POLB inh inconclusive, POLI inh 50.1µM
O[C@@H]1CO[C@H]2C1OC[C@@H]2O (some centres not stated)	none (no result: Tb PGK inh, Pol eta inh, POLB inh, POLI inh, FEN1 inhibitor)
Cc1cc(=O)[nH]c(/N=C(\N)Nc2cccc3ccccc23)n1	Pol eta inh inconclusive, POLB inh 22µM, POLI inh inconclusive
O=C(CCl)N(c1ccccc1)c1c[nH]c2ccccc12	Pol eta inh 14.1µM
CN(C)c1ccc(C=O)cc1[N+](=O)[O-]	none (no result: Tb PGK inh, Pol eta inh, POLB inh)
COc1ccc(CCNC(=O)C(C)n2nc(C)c3sc4ccccc4c3c2=O)c(OC)c1 (configuration not stated)	POLB inh inconclusive, FEN1 inhibitor inconclusive (no result: Tb PGK inh, Pol eta inh)
NC(=O)c1cc[n+](CC2=C(C(=O)O)N3C(=O)[C@@H](NC(=O)C(c4ccccc4)S(=O)(=O)[O-])[C@H]3SC2)cc1 (some centres not stated)	Tb PGK inh 1.1µM, Pol kappa inh 1µM, POLI inh 0.79µM, FEN1 inhibitor 2.2µM
CN(C)/C=C1\SC(=S)N(c2ccc(F)cc2)C1=O	none
COc1ccc2nc3sc(C(=O)Nc4cc(Cl)c(OC)cc4OC)cc3cc2c1	Pol eta inh inconclusive, POLB inh inconclusive
O=C(COC(=O)c1ccccc1NCCO)Nc1cccc(S(=O)(=O)NC2=NCCCCC2)c1	Pol kappa inh inconclusive, Pol eta inh inconclusive, POLI inh 40µM (no result: POLB inh)
COc1cc(/C=C2\SC(=Nc3ccccc3OC)NC2=O)ccc1O	FEN1 inhibitor inconclusive
O=C(O)c1ccc2c(c1)C(=O)N(N1C(=O)c3ccccc3C1=O)C2=O	POLB inh 25µM
COc1ccc(N2Cc3cccc(C(=O)NC(C)CCc4ccco4)c3C2=O)cc1 (configuration not stated)	Pol kappa inh inconclusive, Pol eta inh 22µM, POLB inh 7.9µM, POLI inh inconclusive, FEN1 inhibitor inconclusive
COc1cccc(-n2cc(C(=O)Nc3ccccc3C(N)=O)c3ccccc3c2=O)c1	none
O=c1c(O[C@@H]2O[C@H](CO)[C@@H](O)[C@H](O)[C@H]2O)c(-c2ccc(O)cc2)oc2cc(O)cc(O)c12	POLI inh inconclusive (no result: POLB inh)
Cc1ccc(S(=O)(=O)NC(=O)c2cc(C)n(-c3cc(S(=O)(=O)N4CCOCC4)ccc3N3CCCC3)c2C)cc1	Pol eta inh 89µM, POLB inh inconclusive, POLI inh inconclusive
Cc1ccc2[nH]c(CSc3nnc(NC(=O)c4ccc(Cl)cc4)s3)cc(=O)c2c1	none
Nc1cccc2c(=O)[nH]ccc12	none (no result: Tb PGK inh, Pol eta inh, POLB inh, POLI inh, FEN1 inhibitor)
CCCSc1nnc(NC(=O)CSc2nc3[nH]c(=O)cc(O)c3s2)s1	Pol eta inh 56µM, POLI inh 35µM (no result: POLB inh)
COc1cccc(/C=N/Nc2nnc(C)n2N)c1OCc1ccccc1Cl	POLI inh 20µM
Cc1ccc(Cl)cc1NS(=O)(=O)c1ccc2oc(=O)c3ncn(C)c3c2c1	none
Oc1cccc(/C=N/Nc2ncnc3c2ncn3Cc2ccccc2)c1	none
O=C1C[C@H](c2ccccc2Cl)N1S(=O)(=O)c1ccccc1[N+](=O)[O-]	none (no result: Tb PGK inh, Pol eta inh, POLB inh)
COc1ccc2c(c1)n([O-])c1c([n+]2=O)CCC1	Pol eta inh 22.4µM, POLI inh inconclusive
Cc1[nH][nH]c(=O)c1C(c1c(C)[nH][nH]c1=O)c1cn(Cc2ccc(F)cc2)c2ccccc12	POLI inh 2.24µM, FEN1 inhibitor inconclusive
O=C(O)c1ccc(S(=O)(=O)c2ccccc2C(=O)O)c([N+](=O)[O-])c1	POLB inh inconclusive
CCOc1ccc(-n2c(C)cc(/C=C3/C(=N)N4C(=NC3=O)SN=C4S(C)(=O)=O)c2C)cc1	Pol eta inh 40µM, POLB inh inconclusive (no result: Tb PGK inh)
CCOC(=O)c1sc(NC(=O)c2nc3ncccn3n2)c(C(=O)OC)c1C	none
Cc1cc(C(=O)N/N=C/c2c3ccccc3cc3ccccc23)n[nH]1	none
Cc1c(O)c2c(c(C(=O)/C=C/c3ccccc3)c1O)OC(C)(C)C=C2	none (no result: Tb PGK inh, Pol eta inh, POLB inh)
COc1cccc(C=C2SC(=S)NC2=O)c1	none (no result: POLB inh)
Cc1noc(C)c1-c1cncnc1NCc1cccnc1	none (no result: Tb PGK inh, Pol eta inh, POLB inh, POLI inh, FEN1 inhibitor)
Cc1coc2c(C)c3oc(=O)c(CCC(=O)NCCN4CCOCC4)c(C)c3cc12	none
N#Cc1c(NC(=O)CSc2nnc(-c3ccco3)n2-c2ccccc2)sc2c1CCC2	Pol kappa inh inconclusive, Pol eta inh inconclusive, POLB inh 25.1µM, POLI inh inconclusive
COc1ccccc1CN1CCC2(CC1)CCN(C(=O)c1csnn1)CC2	none (no result: Tb PGK inh, Pol eta inh, POLB inh, POLI inh, FEN1 inhibitor)
O=c1c(CCc2ccccc2)nc2cnc(N3CCNCC3)nc2n1-c1ccccc1	none (no result: Tb PGK inh, Pol eta inh, POLB inh, POLI inh, FEN1 inhibitor)
CCC(/C=C1\Sc2ccc(OC)cc2N1CC)=C\c1sc2ccc(OC)cc2[n+]1CCCS(=O)(=O)[O-]	Tb PGK inh inconclusive, Pol eta inh inconclusive, POLB inh 8.9µM, FEN1 inhibitor inconclusive
COc1ccc(CNc2ncnc3ccc(-c4ccccc4C#N)cc23)c(OC)c1	Pol kappa inh 40µM (no result: Tb PGK inh, Pol eta inh, POLB inh, POLI inh, FEN1 inhibitor)
